# Assay outcomes: PubChem, Broad Institute
# A selection: hits, their analogues and other compounds. The true share with any hit is near 1.2%.
# RAD52 inh = RAD52 DNA annealing inhibitors, primary screen, biochemical, FRET, single point, set 2 | inhibition, % at 18.7 µM | actives 0.46% (n = 360,000) | recombinant RAD52 DNA annealing, FRET fluorescence | DNA repair protein RAD52 homolog (Homo sapiens), P43351;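 active = every replicate showing at least 50% inhibition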
# Glyco luc inh = increase of ERlucT glycosylation luciferase signal, primary screen, N-linked glycosylation inhibitor project, D54 ERlucT cells, luminescence, set 2; D54 ERlucT glycosylation luciferase reporter, 24 h; percent of 100 nM tunicamycin response; reporter increase, % at 12.5 µM; actives 0.23% (n = 360,000); AID 588692, 2011;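 active = mean luciferase reporter signal, scaled so untreated is 0 and the glycosylation-blocking control 100, at or above a set limit in every replicate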;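 note: luciferase carries N-glycosylation sites so blocking glycosylation raises the light; 0% = median of neutral control wells and 100% = median of 100 nM tunicamycin wells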
# Casp6 inh = human caspase-6 inhibitors, primary screen, biochemical, VEID-R110 fluorescence, single point, set 2; inhibition, % at 12.5 µM; P55212; purified caspase-6, Z-VEID-R110 cleavage fluorescence; actives 0.53% (n = 350,000);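 active = mean inhibition across replicates at least about 35%, with every replicate also reaching that limit, limit read from the data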;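 note: 0% = median of neutral control wells and 100% = no fluorescence left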
# Target sequence (P55212 24-179 limits assumed): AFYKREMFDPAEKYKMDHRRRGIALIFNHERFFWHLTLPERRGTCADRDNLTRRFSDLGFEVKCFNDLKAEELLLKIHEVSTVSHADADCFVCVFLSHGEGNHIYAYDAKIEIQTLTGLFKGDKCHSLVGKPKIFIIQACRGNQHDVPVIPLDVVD
# Target sequence (P55212 194-293 limits assumed): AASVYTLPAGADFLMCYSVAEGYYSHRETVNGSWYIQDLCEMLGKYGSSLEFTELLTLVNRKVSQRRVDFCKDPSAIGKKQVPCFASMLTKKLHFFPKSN
# RAD54 branch = inhibitors of human RAD54 branch migration, primary screen, biochemical, fluorescence, single point. DNA repair and recombination protein RAD54-like (Homo sapiens), Q92698. RAD54 Holliday junction branch migration, FAM/BHQ fluorescence. inhibition, % at 10.4 µM. actives 0.14% (n = 360,000). AID 602329, 2012;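 active = mean normalized replicate activity at least 40 and at least half of replicates scoring 40 or more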;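 note: 0% = median of neutral control wells and 100% = median of positive control wells; inhibitors cause a drop in the FAM fluorescence signal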
# MLL AF4-AF9 inh = inhibitors of AF4 peptide binding to AF9, primary screen, biochemical, AlphaScreen, biotin-AF4 peptide, FLAG-AF9, single point; Protein AF-9 (Homo sapiens), P42568; inhibition, % at 10 µM; actives 0.47% (n = 350,000); AID 651704, 2012;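 active = every replicate reaching a set inhibition limit, whatever the replicate mean, cut at about 25% in these data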;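 note: 0% = plate neutral control median and 100% = total signal loss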
# * = called active by the depositor; ? = inconclusive; / = not tested or not shown; ! = a repeat was not active.
SMILES,RAD52 inh,Glyco luc inh,Casp6 inh,RAD54 branch,MLL AF4-AF9 inh
Cc1ccc(-c2csc(NC(=O)/C=C/c3ccco3)c2C(=O)O)cc1,-21,-6,75*,-8,2
CO[C@H]1CN(C)C(=O)c2cc(NC(=O)C3CC3)ccc2OC[C@H](C)N(C(=O)NC(C)C)C[C@@H]1C,-1,/,-3,7,-2
COc1ccc(Cc2c(-c3ccco3)nc3c(C)cc(Br)cn23)c(C)c1,-36,2,39*,2,5
NC1=C(Cl)C(=O)c2ccc(S(N)(=O)=O)cc2C1=O,25,-20,100*,2,2
C[C@@H]1CCCCO[C@H](CN(C)Cc2ccccc2)[C@H](C)CN([C@@H](C)CO)C(=O)c2cc(NC(=O)C3CCCCC3)ccc2O1,16,/,-4,-1,3
C[C@@H]1CCCCO[C@@H](CN(C)S(=O)(=O)c2cn(C)cn2)[C@@H](C)CN([C@H](C)CO)C(=O)c2cc(NC(=O)Nc3ccc(F)cc3)ccc2O1,-5,/,-1,-7,-3
Nc1ccc2nc(-c3ccccc3)c(-c3ccccc3)nc2c1,-21,33*,6,2,-22
C[C@H]1CN([C@@H](C)CO)C(=O)CCCn2cc(nn2)CO[C@@H]1CN(C)C(=O)Nc1ccc(N2CCCCC2)cc1,-15,5,0,-6,38*!
Cc1ccc(S(=O)(=O)N2[C@@H]3CNC[C@H]2C3c2ccc(-c3ccccc3C)cc2)cc1 (some centres undefined),34,/,2,/,-5
CCOc1ncccc1C(=O)OC(C)C(=O)Nc1ccc(N2CCOCC2)cc1 (centres undefined),1,1,35*,7,0
CCCNC(=O)N1CC2(CN(Cc3ccc(OC)cc3)C2)c2c(n(C)c3cc(OC)ccc23)[C@@H]1CO,/,/,/,/,34*
CN1C=C/C(=C\c2cc[n+](C)c3ccccc23)c2ccccc21,79*,-7,-2,82*,56*
Cc1ccccc1-c1ccc(C2[C@@H]3CN(C(=O)C4CC4)C[C@H]2N3)cc1 (some centres undefined),84*!,/,-1,/,-13
CCc1cccc(NC(=O)c2cc(S(=O)(=O)N(C)C)ccc2N2CCCC2)c1,-9,39*,4,-5,0
Cc1cc(N(CCO)CCO)ccc1N=Nc1cc(F)ccc1F,1,0,11,2,35*
COc1ccc(CCNC(=O)c2cc(-c3ccco3)nc3ccccc23)cc1,2,/,10,/,-2
CCCC#Cc1ccc([C@@H]2[C@H](CO)N3CCCCN(CC4CC4)C[C@@H]23)cc1,31,/,0,1,15
C[C@@H]1CN([C@H](C)CO)C(=O)Cc2cc(N(C)C)ccc2O[C@@H]1CN(C)Cc1ccc(Oc2ccccc2)cc1,3,/,0,-3,51*
CCOC(=O)c1c(C)[nH]c(-c2csc(C)n2)c1C,-22,0,0,/,5
O=C(C1CCCC1)N1CCCCN2[C@H](C1)[C@@H](c1ccc(-c3cccc(F)c3)cc1)[C@@H]2CO,30,/,1,1,-5
O=C(/C=C/c1ccco1)NC(=S)Nc1ccccc1O,-47,0,51*,/,-1
CCN(CC)c1nc(N)c2c(N)nc(OC)cc2c1C#N,3,-1,51*,-6,-6
O=C(Cn1cncn1)NCCCc1ccccc1,-16,2,75*,/,0
C=CCc1cc(/C=C/c2nc(O)c([N+](=O)[O-])c(=O)[nH]2)cc(OC)c1O,-29,1,39*,/,-2
C[C@@H]1CCCCO[C@H](CN(C)Cc2ccc3c(c2)OCO3)[C@@H](C)CN([C@H](C)CO)C(=O)c2cc(NC(=O)Nc3ccc4c(c3)OCO4)ccc2O1,23,/,-1,-3,4
SMILES,RAD52 inh,Glyco luc inh,Casp6 inh,RAD54 branch,MLL AF4-AF9 inh
COc1cccc(OCc2nnc(SCc3cc(=O)[nH]c4ccccc34)o2)c1,-6,0,-2,/,38*
CCOC(=O)c1c(NC(=O)c2ccc(S(=O)(=O)N3CCOCC3)cc2)sc2c1CC(C)(C)NC2(C)C,-13,2,-5,3,-3
COC(=O)C[C@H]1C[C@H]2c3cc(NS(=O)(=O)c4cccc(OC)c4)ccc3O[C@H]2[C@H](CO)O1,-14,/,1,1,-1
COc1ccc2c3c([nH]c2c1)[C@H](CO)N(C(=O)C1CCCC1)CC31CN(C)C1,6,/,/,/,-1
CC(C)NC(=O)N(C)C[C@H]1Oc2ccc(NC(=O)Nc3cccc4ccccc34)cc2C(=O)N([C@H](C)CO)C[C@@H]1C,-11,/,1,-5,-2
C[C@@H]1CN([C@H](C)CO)C(=O)Cc2cc(NC(=O)Cc3cn(C)c4ccccc34)ccc2O[C@H]1CN(C)S(=O)(=O)c1ccccc1,-15,/,-1,0,-2
Cc1cccn2c(=O)c3cc(C(=O)NC4CCCC4)c(=N)n(CC4CCCO4)c3nc12 (centres undefined),15,?,0,34,-4
CCCN1C[C@H](C)[C@@H](OC)CN(C)C(=O)c2cc(NC(=O)Nc3ccccc3F)ccc2OC[C@H]1C,-9,/,/,-6,2
COc1ccc(S(=O)(=O)Nc2ccc3c(c2)CC(=O)N([C@@H](C)CO)C[C@@H](C)[C@H](CN(C)S(C)(=O)=O)O3)cc1,-3,/,-3,3,0
CC#CC[N+](C)(C)CCCCCCCCCCCC,29,1,-22,9,3
Cc1cnc(NC(=O)c2cc(S(=O)(=O)N(C)C)ccc2N2CCCC2)s1,-10,98*,1,-2,1
N#Cc1c(NC(=O)/C=C/c2ccco2)sc2c1CCCC2,-11,23,-3,/,-2
CO[C@H]1CN(C)C(=O)c2ccc(NC(=O)c3ccccc3)cc2OC[C@@H](C)N(C(=O)C2CC2)C[C@H]1C,/,/,/,1,/
Cc1ccccc1N/N=C/c1c(C)nc2ccccn12,-8,0,2,12,26*
CCN(CC)c1ccc(NC(=O)Nc2ccccc2)cc1,-5,-9,1,15,25*
COc1ccc(S(=O)(=O)Nc2cccc3c2O[C@H](CN(C)CC2CC2)[C@@H](C)CN([C@@H](C)CO)C3=O)cc1,8,/,1,-4,-8
Cc1ccccc1S(=O)(=O)N1C[C@H](O)COC[C@@H]2O[C@@H](CC(=O)NCCc3ccccc3)CC[C@H]21,58*,/,-54,-16,18
Nc1ccc2ccc(N)cc2c1,9,/,16,/,15
Cn1c(=O)[nH]c(=O)c2c1nc(N(CCO)Cc1ccccc1)n2CCCc1ccccc1,2,41*,-1,-7,-1
